Bioassay records (PubChem)
Hits are enriched below; roughly 32% of the tested compounds scored in any of these assays.
PostGolgi ctrl: yeast control strain growth, post-Golgi counter-screen | inhibition, % at 10 µM | efflux-deficient yeast background strain, growth absorbance A615, 16 h | 98,000 compounds, 5% hits
CYP2C9 inh: inhibitors of human CYP2C9 | P11712 | CYP2C9 Supersomes, luciferin-H conversion, luminescence | inhibition, % at 5 µM | 96,000 compounds, 20% hits;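 active = blocking of liver enzyme CYP2C9 beyond about 50% at 5 µM, limit read from the data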
CYP2C9 act: increases human cytochrome P450 2C9 activity | P11712 | recombinant CYP2C9, luciferin-H conversion, luminescence; active compounds read high; factor 1 = untreated enzyme, 0 = blocked | activation factor at 5 µM | 96,000 compounds, 1.4% hits | AID 1024;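 active = activation factor of 2 or more for CYP2C9 at a 5 µM dose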
CYP2C19 activ: increases human CYP2C19 enzyme activity; P33261; recombinant CYP2C19, luciferin-H EGE luminescence; active compounds read high; 0 = fully inhibited enzyme, 1 = untreated enzyme; activation factor at 5 µM; 96,000 tested, under 10 active; AID 1025;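 active = activation factor of at least 2 at 5 µM in the primary screen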
Target sequence (P33261 whole entry, looked up): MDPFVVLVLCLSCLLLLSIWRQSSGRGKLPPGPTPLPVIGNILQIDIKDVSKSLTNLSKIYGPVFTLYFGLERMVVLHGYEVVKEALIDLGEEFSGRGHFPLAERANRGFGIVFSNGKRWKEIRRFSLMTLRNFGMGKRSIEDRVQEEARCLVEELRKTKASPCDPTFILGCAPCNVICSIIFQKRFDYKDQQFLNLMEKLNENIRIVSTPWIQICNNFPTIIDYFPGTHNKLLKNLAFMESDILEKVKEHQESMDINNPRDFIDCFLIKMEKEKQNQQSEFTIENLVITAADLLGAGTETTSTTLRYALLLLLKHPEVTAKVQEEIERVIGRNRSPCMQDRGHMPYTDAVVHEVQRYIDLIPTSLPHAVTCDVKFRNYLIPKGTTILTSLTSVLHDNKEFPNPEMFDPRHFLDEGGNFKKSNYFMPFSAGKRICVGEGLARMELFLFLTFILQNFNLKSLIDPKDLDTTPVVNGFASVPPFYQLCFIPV
CYP2C19 inhib: human CYP2C19 inhibition | AID 778 | inhibition, % at 5 µM | CYP2C19 Supersomes, luciferin-H EGE luminescence, 30 min | 96,000 compounds, 21% hits;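 active = CYP2C19 inhibition above a set limit at 5 µM in the primary screen, cut at about 50% in these data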
PostGolgi yeast: growth inhibition of a yeast mutant, post-Golgi transport screen | post-Golgi transport phenotypic cell assay | 98,000 compounds, 0.9% hits | inhibition, % at 10 µM | AID 739;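 also: yeast cells grown in 1536-well plates; yeast grown about 18 h at 30C before absorbance read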
Large screens that a line does not name were inactive. Rule as the data show it, unless noted: active = inhibition above about 30%; inactive = the rest.

CSc1nsc(SC)c1NC(=O)Nc1ccccn1	none
CCOc1cc(S(=O)(=O)N2CCOCC2)ccc1F	CYP2C19 inhib 57
CC(C)(C)c1cc(NCCCn2ccnc2)n2ncc(-c3ccc(Cl)cc3)c2n1	PostGolgi ctrl 93, CYP2C9 inh 66, PostGolgi yeast 58
Cc1ccc(CN(c2ccc(C(=O)N3CCCC3)cc2)S(C)(=O)=O)cc1	none
Cc1cc(Cl)c(S(=O)(=O)N/N=C/c2ccc3c(c2)OCO3)c(Cl)c1	CYP2C9 inh 96.4
NS(=O)(=O)c1ccc(Cc2ncc(C(F)(F)F)cc2Cl)s1	none
COc1ccc(Br)cc1CNC(=O)Nc1cccs1	CYP2C9 inh 67, CYP2C19 inhib 76
CN(C(=O)CSc1nc(-c2ccccc2)cn1N)C(c1ccccc1)c1ccccc1	PostGolgi ctrl 47, CYP2C9 inh 76
Cc1ccc(NC(=O)CCn2cccc2)cc1F	CYP2C9 inh 61, CYP2C19 inhib 96
Cn1c2ccc(F)cc2c2ncn(CCN3CCOCC3)c(=O)c21	PostGolgi yeast 33
Cc1nn2c(N)csc2nc1=O	none
CCOc1ccccc1N1CCN(C(=O)C2c3ccccc3Oc3ccccc32)CC1	CYP2C9 inh 85, CYP2C19 inhib 78
N#Cc1c(NC(=O)CSc2ccccn2)oc(-c2ccccc2)c1-c1ccccc1	CYP2C9 inh 86
Cc1cccc(OCC(=O)Nc2cc(C)c(C)cc2O)c1	CYP2C19 inhib 56
COc1ccc(CCn2c(N3CCOCC3)nc3c2c(=O)[nH]c(=O)n3C)cc1	none
Cc1nc2ccc(NC(=O)Cc3cccs3)cc2s1	CYP2C9 inh 65, CYP2C19 inhib 59
COc1cc(OC)cc(-c2nnc(SCC(=O)NCc3cccs3)o2)c1	CYP2C19 inhib 88.8
N/C(=N\OC(=O)c1ccc(Cl)c(Cl)c1)c1ccccn1	none
CCN(C1CCCCC1)S(=O)(=O)c1ccc(S(=O)(=O)NCCc2ccncc2)cc1	CYP2C9 inh 100, CYP2C19 inhib 96
CCOC(=O)C1CCCN(C(=O)Nc2cccc(Cl)c2)C1 (centres undefined)	CYP2C19 inhib 60.3
Cc1ccc(NC(=O)c2csc(-c3ccccc3)c2C)cc1	none
O=C1Nc2ccccc2OC1CC(=O)N1CCOCC1 (centres undefined)	none
CCN1CCN(Cc2cccc(Oc3ccccc3)c2)CC1	none
CCOC(=O)Cc1nnc(NC(=O)Nc2ccccc2)s1	none
c1ccc(Oc2cccc(OCCn3cncn3)c2)cc1	CYP2C9 inh 68, CYP2C19 inhib 95
O=C(NCCC1=CCCCC1)c1ccc(Cl)c(S(=O)(=O)Nc2ccccc2)c1	CYP2C9 inh 69
Cn1c(SCCCC(=O)c2ccc(Br)cc2)nnc1-c1ccncc1	CYP2C9 inh 93, CYP2C19 inhib 75
COc1cc(-c2nc(-c3ccccc3)c(-c3cccs3)[nH]2)cc(OC)c1O	CYP2C9 inh 82, CYP2C19 inhib 61
CCCCCCN1C2=NCCN2c2ccccc21	PostGolgi yeast 32.5
COCCn1c(COc2cccc(OC)c2)nnc1SCC(=O)N1CCOCC1	none
Nc1n[nH]c(S(=O)(=O)CCCc2ccccc2)n1	CYP2C19 inhib 70
COC(=O)c1ccc(CSc2nc3c(cnn3-c3ccc(Cl)cc3)c(=O)[nH]2)o1	CYP2C9 inh 76, CYP2C19 inhib 90
c1csc(Cc2nc3ccccc3[nH]2)c1	none
CCCCCn1c(=O)[nH]c2cc(C(=O)NCCc3ccc(OC)c(OC)c3)ccc2c1=O	CYP2C9 inh 70, CYP2C19 inhib 59
COc1cc(Cl)c(S(=O)(=O)NCCN2CCOCC2)cc1Cl	CYP2C9 act 2, CYP2C19 inhib 82
Cc1ccc(S(=O)(=O)NCCC(=O)NCc2ccc3c(c2)OCO3)cc1C	CYP2C9 act 2.1
Cc1ccc(C(=O)COC(=O)c2ccccc2N2C(=O)C3C4CCC(C4)C3C2=O)cc1C (centres undefined)	none
CCN(C(=O)CSc1nncs1)c1c(N)n(Cc2ccccc2)c(=O)[nH]c1=O	none
O=C(/C=C/N1CCOCC1)c1coc2ccccc12	none
